This passage reports Potency results from PubChem BioAssay (NCATS).

The nature of test [1]: qHTS of pediatric cancer cell lines to identify multiple opportunities for drug repurposing: Confirmatory screen for NB-EBc1 cells (AID 1347115).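 Further: cells exposed to compound for 48 h before the viability read; nearly all actives have a fitted effect of over 45% in size.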 Further: potency means the concentration at half of the fitted maximal effect. An outline of the steps:
(§1)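 Viability after 48 h compound treatment at 37C, 500-1,000 cells/well, read as ATP luminescence with CellTiter-Glo. Primary screens used 11-point (MIPE, 0.78 nM-46 µM) or 8-point (NPC, 0.59 nM-46 µM) final concentrations; follow-up screens used 11-point dilutions.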
(In general: Quantitative high-throughput screening tests each substance at several concentrations.)

The nature of test [2]: qHTS of pediatric cancer cell lines to identify multiple opportunities for drug repurposing: Confirmatory screen for SJ-GBM2 cells (AID 1347116). Further: nearly all actives have a fitted effect of over 60% in size. Further: potency means the concentration at half of the fitted maximal effect. An outline of the steps: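 Viability measured as metabolically active cells via CellTiter-Glo luminescence following 48 hours of compound exposure, 11-point dilutions in confirmatory testing. 500-1,000 cells/well plated 5 hours before dosing; controls were DMSO and 2.3 µM bortezomib.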

The nature of test [3]: qHTS of pediatric cancer cell lines to identify multiple opportunities for drug repurposing: Confirmatory screen for BT-37 cells (AID 1347117). Further: nearly all actives have a fitted effect of over 55% in size. Further: potency means the concentration at half of the fitted maximal effect. An outline of the steps: as §1
A short description of test [4]: qHTS of pediatric cancer cell lines to identify multiple opportunities for drug repurposing: Confirmatory screen for TC32 cells (AID 1347118).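 Further: cells exposed to compound for 48 h before the read; nearly all actives have a fitted effect of over 65% in size.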 Further: potency means the concentration at half of the fitted maximal effect. An outline of the steps:
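TC32 cells, 500-1,000/well in growth medium, compound-treated 48 h at 37 °C; viability from CellTiter-Glo luminescence. Primary screen: MIPE 11-point (0.78 nM–46 µM final), NPC 8-point (0.59 nM–46 µM final); confirmatory at 11-point dilutions.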

Test [5] in a line: qHTS of pediatric cancer cell lines to identify multiple opportunities for drug repurposing: Confirmatory screen for MG 63 (6-TG R) cells (AID 1347119). Further: nearly all actives have a fitted effect of over 55% in size. Further: potency means the concentration at half of the fitted maximal effect. An outline of the steps:
as §1

The nature of test [6]: qHTS of pediatric cancer cell lines to identify multiple opportunities for drug repurposing: Confirmatory screen for control Hh wild type fibroblast cells (AID 1347121). Further: nearly all actives have a fitted effect of over 70% in size. An outline of the steps: as §1
A short description of test [7]: qHTS of pediatric cancer cell lines to identify multiple opportunities for drug repurposing: Confirmatory screen for U-2 OS cells (AID 1347122). Further: nearly all actives have a fitted effect of over 65% in size. Further: potency means the concentration at half of the fitted maximal effect. An outline of the steps: as §1
The nature of test [8]: qHTS of pediatric cancer cell lines to identify multiple opportunities for drug repurposing: Confirmatory screen for Rh41 cells (AID 1347123).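 Further: 48 h compound exposure; nearly all actives have a fitted effect of over 60% in size.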 Further: potency means the concentration at half of the fitted maximal effect. An outline of the steps: as §1
A short description of test [9]: qHTS of pediatric cancer cell lines to identify multiple opportunities for drug repurposing: Confirmatory screen for RD cells (AID 1347124).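 Further: cells exposed to compound for 48 h before viability readout; nearly all actives have a fitted effect of over 65% in size.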 Further: potency means the concentration at half of the fitted maximal effect. An outline of the steps: as §1
Test [10] can be described thus: qHTS of pediatric cancer cell lines to identify multiple opportunities for drug repurposing: Confirmatory screen for Rh18 cells (AID 1347125). Further: nearly all actives have a fitted effect of over 55% in size. Further: potency means the concentration at half of the fitted maximal effect. An outline of the steps: as §1
Test [11] can be described thus: qHTS of pediatric cancer cell lines to identify multiple opportunities for drug repurposing: Confirmatory screen for Rh30 cells (AID 1347126). Further: nearly all actives have a fitted effect of over 55% in size. Further: potency means the concentration at half of the fitted maximal effect. An outline of the steps: as §1
Test [12] in a line: qHTS of pediatric cancer cell lines to identify multiple opportunities for drug repurposing: Confirmatory screen for Saos-2 cells (AID 1347127). Further: nearly all actives have a fitted effect of over 60% in size. Further: potency means the concentration at half of the fitted maximal effect. An outline of the steps: as §1
A short description of test [13]: qHTS of pediatric cancer cell lines to identify multiple opportunities for drug repurposing: Confirmatory screen for OHS-50 cells (AID 1347128). Further: potency means the concentration at half of the fitted maximal effect. An outline of the steps: as §1
Test [14] can be described thus: qHTS of pediatric cancer cell lines to identify multiple opportunities for drug repurposing: Confirmatory screen for SK-N-SH cells (AID 1347129).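 Further: cells exposed to compound for 48 h before viability read; nearly all actives have a fitted effect of over 60% in size.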 Further: potency means the concentration at half of the fitted maximal effect. An outline of the steps: as §1
Test [15] concerns Zika virus NS2B-NS3 protease. The test can be described thus: Primary screen GU AMC qHTS for Zika virus inhibitors (AID 1347154). Further: nearly all actives have a fitted effect of over 70% in size. Further: potency means the concentration at half of the fitted maximal effect. An outline of the steps:
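Unlinked Zika NS2B hydrophilic domain–NS3 protease complex at 25 nM in 10 mM Tris-HCl pH 8.0, 0.01% Tween 20, with an AMC peptide substrate. Fluorescence change (340/450 nm) over 15 min at room temperature, normalized to controls, fitted to 4-parameter Hill.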

Test [16] addresses N-terminal Xaa-Pro-Lys N-methyltransferase 1 (Homo sapiens) (UniProt Q9BV86). The test can be described thus: qHTS Assay for Inhibitors of N-terminal methyltransferase 1 (NTMT1): LOPAC validation of the NTMT1 SAHH-coupled ThioGlo3 Assay (AID 1347143).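 Further: SAH from peptide methylation measured as thiol fluorescence via SAHH coupling and ThioGlo3; potency means the concentration at half of the fitted maximal effect; nearly all actives have a fitted effect of over 70% in size.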 An outline of the steps: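 Recombinant human NTMT1 (125nM) was pre-incubated 1 min at room temperature with compounds over a concentration range, then a mix of 100uM SAM, 10uM SAHH and 15uM ThioGlo3 (concentrations in added reagent) was added. ThioGlo3 fluorescence (ex 340/em 450nm) after 30 min was normalized to the initial reading.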

Inconclusive results are not listed. Active and inactive are the calls of the source. The call rests on the fitted dose curve; in most records, active means well fitted curve in the direction sought with a large enough effect; inconclusive means small, poorly fitted or top-dose-only effect, or another doubt; inactive means no such curve, though single readings can be large; an effect the other way counts as inactive or inconclusive.

Sequence of N-terminal Xaa-Pro-Lys N-methyltransferase 1 (Homo sapiens) (Q9BV86 whole entry, looked up): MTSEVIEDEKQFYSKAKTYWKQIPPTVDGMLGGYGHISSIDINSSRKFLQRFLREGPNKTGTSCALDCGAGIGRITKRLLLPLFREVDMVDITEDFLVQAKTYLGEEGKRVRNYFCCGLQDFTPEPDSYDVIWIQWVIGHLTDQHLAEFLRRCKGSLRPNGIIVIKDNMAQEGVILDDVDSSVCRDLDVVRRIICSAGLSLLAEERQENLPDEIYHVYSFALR

`CC(C)(C)C(O)C(Oc1ccc(Cl)cc1)n1cncn1` (stereo not given): the Potency result in test [1], in [2], in [3], in test [4], in test [5] and in [6] was “inactive” each time. In addition, the Potency entry in [7], in test [8], in test [9], in test [10], in test [11] and in test [12] was “inactive” in each case. Further, the Potency result in [13], in [14] and in [15] was “inactive” each time.
Turning to `C[C@H]1CCCC=CC2C[C@H](O)C[C@@H]2[C@H](O)C=CC(=O)O1` (stereo not given in full), the Potency is 117 nM (active) in test [1]; 208 nM (active) in test [2]; 92.8 nM (active) in test [3]; 117 nM (active) in test [4]; 208 nM (active) in test [7]; 827 nM (active) in test [8]. The Potency was 329 nM (active) in test [9]; 104 nM (active) in test [10]; 3690 nM (active) in [11]; 46.5 nM (active) in test [13]; 132 nM (active) in test [14]. For the same compound, the Potency result in test [15] was “inactive”.
Turning to `Cc1c(C(=O)Nc2cccc(C(F)(F)F)c2)cc(-c2ccccc2)n1CCCN1CCOCC1`, the Potency is 42700 nM (active) in [1]; 42700 nM (active) in test [3]; 24000 nM (active) in test [7]; 21400 nM (active) in test [8]; 42700 nM (active) in test [13]. Besides, the Potency entry in [15] was “inactive”.
On to `CC[C@@]1(O)C(=O)OCc2c1cc1n(c2=O)Cc2cc3ccccc3nc2-1`, for which the Potency in [1] was 65.7 nM (active); in test [2], 104 nM (active); in test [3] it was 36.9 nM (active); in [4], 18.5 nM (active); in test [5], 73.7 nM (active); in test [7], 1040 nM (active). Moreover, the Potency is 369 nM (active) in test [8]; 465 nM (active) in test [9]; 827 nM (active) in [10]; 737 nM (active) in test [11]; 104 nM (active) in [12]; 147 nM (active) in test [13]. For the same compound, the Potency in test [14] was 2090 nM (active); in test [16] it was 3550 nM (active); in [15] it was 2120 nM (active).
As for `O=C(Nc1ccncc1)C(=O)c1cn(Cc2ccc(Cl)cc2)c2ccccc12`, the Potency is 827 nM (active) in test [3]; 233 nM (active) in test [4]; 369 nM (active) in test [5]; 465 nM (active) in test [7]; 465 nM (active) in [8]; 414 nM (active) in test [9]. Moreover, the Potency in [12] was 585 nM (active); in test [13], 928 nM (active). Also, the Potency entry in [11] and in [15] was “inactive” in each case.
Regarding `O=C(O)COc1nc(Cl)c(Cl)cc1Cl`, the Potency result in [1], in test [3], in [5], in [6], in test [7] and in test [8] was “inactive” throughout. The Potency entry in test [9], in [10], in [11], in test [13], in test [14] and in [15] was “inactive” each time.
Turning to `CC=C(C)C(=O)O[C@H]1C(C)=C2[C@@H]3OC(=O)[C@@](C)(O)[C@@]3(O)[C@@H](OC(=O)CCC)C[C@](C)(OC(C)=O)[C@@H]2[C@@H]1OC(=O)CCCCCCC`, the Potency entry in [1], in [3], in test [4], in [5], in [6] and in [7] was “inactive” in each case. Also, the Potency entry in test [8], in test [9], in test [10] and in [14] was “inactive” in each case.
